# Test results as given in PubChem BioAssay AID493074 (National Center for Advancing Translational Sciences (NCATS), 2011).
# The list shows a part of the results. Records with an inconclusive call do not appear. Active and inactive are the calls of the source. Calls follow the shape of the dose curve; as a rule, active = well fitted cell-killing curve with a large enough effect; inconclusive = small, poorly fitted or top-dose-only effect; inactive = no such curve, though single readings can be large or run the other way.
# Experiment: H358 Cell Viability Secondary Assay for qHTS Assay for Epigenetic Modulators: Round 2
# Conditions: H358 NSCLC viability, ATP luminescence, 72 h
# Description: NIH Molecular Libraries Screening Centers Network [MLSCN] NIH Chemical Genomics Center [NCGC] MLSCN Grant: 1 X01 MH079860-01 Assay Provider: Elisabeth D. Martinez, University of Texas SW Medical Center NCGC Assay Overview: This secondary assay characterizes selected actives identified in the qHTS of the Locus Derepression (LDR) assay (PubChem AID 1865). The LDR assay detects the derepression of a GFP reporter that is stably integrated in a region of the genome of murine c127i mammary cells that is presumably silenced. Compounds that cause derepression of the locus to express GFP are identified by enumerating GFP positive cells using a laser-scanning microplate cytometer. Selected LDR actives were assayed for killing of H358 non-small cell lung carcinoma (NSCLC) cells. […] Cell viability was measured using a luminescence-based detection reagent that measures cellular ATP levels.
# NCGC Assay Protocol Summary H358 cells were seeded at 125 cells/5 uL/well in white, solid bottom, 1536 well plates (Greiner). […] Plates were incubated 72 hours at 37deg C and 5% CO2, then 3.5 uL/well CellTiter-Glo(R) (Promega) detection reagent was added, plates were incubated at ambient temperature for 10 minutes and luminescence was measured by a ViewLux (Perkin Elmer) reader. […] A quantitative high-throughput screen identifies potential epigenetic modulators of gene expression. […]
row,SMILES,Potency
1,O=C1NC(=O)N(CCc2ccc(F)cc2)C(=O)/C1=C/C=C/c1ccccc1,8.88 µM (active)
